{"source": "PubChem BioAssay AID720511", "about": "(Broad Institute, 2013)", "note": "Values joined by “and” are separate entries in the source; they are usually repeats but may differ in a detail not shown here. Equal values may be shown once. Screen size: about 350,000 compounds; about 1,300 (0.37%) were called active. The sample holds actives, similar compounds and a random draw of the others, so the mix is not that of the screen. A number with no mark means an inactive call.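 The calls were made as follows: active = mean added fluorescence quench of at least 8% versus neutral control, with both replicates also reaching 8%; inconclusive = only one of the mean or replicate conditions met; inactive = mean below 8% and not both replicates reaching 8%.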"}
{"assay": "F508del CFTR correction, initial screen, CFBE line, single point (AID 720511);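 also: cells transiently co-express mutant CFTR-F508del with the halide-sensitive YFP; corrector assay measuring rescue of mutant channel to the surface after 24 h compound exposure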", "details": "CFBE cells, YFP halide quenching, at 7.58 µM, active compounds read high, % fluorescence drop versus neutral controls, stimulated with forskolin plus potentiator P3"}
{"compound": "C[C@@H]1CN([C@H](C)CO)C(=O)Cc2cc(NC(=O)NC3CCCCC3)ccc2O[C@H]1CN(C)S(C)(=O)=O", "activity (quench increase)": "0.525% and 3.05%"}
{"compound": "C[C@@H]1CN([C@@H](C)CO)S(=O)(=O)c2ccc(C#Cc3ccccc3)cc2O[C@@H]1CN(C)C(=O)Nc1ccccc1", "activity (quench increase)": "3.03%"}
{"compound": "CCOc1ccc(NC(=O)CCNC(=O)c2ccc(Br)cc2)cc1", "activity (quench increase)": "-1.36%"}
{"compound": "O=C(C1CCC1)N1CC(=O)N2[C@H](C1)[C@@H](c1ccc(-c3ccccc3F)cc1)[C@@H]2CO", "activity (quench increase)": "1.31%"}
{"compound": "C/C(=N\\Nc1ccc(Cl)nn1)c1ccccc1O", "activity (quench increase)": "-2.03%"}
{"compound": "CN1C(=O)c2cc(NC(=O)c3ccccc3)ccc2OC[C@@H]2O[C@H](CC(=O)NCC3CC3)CC[C@@H]21", "activity (quench increase)": "-1.16%"}
{"compound": "O=S(=O)(NC1CC1)c1ccc(Cl)cc1", "activity (quench increase)": "0.433%"}
{"compound": "COc1ccc(C#Cc2ccc3c(c2)O[C@@H](CN(C)C(=O)Nc2cccc(OC)c2)[C@H](C)CN([C@H](C)CO)S3(=O)=O)cc1", "activity (quench increase)": "9.4% (active)"}
{"compound": "COc1ccc(NC(=O)C2(C)Cc3c(-c4ccc(C(N)=O)cc4)ccnc3O2)cc1", "note": "(configuration not stated)", "activity (quench increase)": "-0.667%"}
{"compound": "CC(=O)N(C)C[C@H]1Oc2ncc(C#Cc3ccccn3)cc2C(=O)N([C@H](C)CO)C[C@@H]1C", "activity (quench increase)": "0.118%"}
{"compound": "CCS(=O)(=O)N1CC(=O)N2[C@H](CO)[C@@H](c3ccc(C#Cc4cccc(F)c4)cc3)[C@@H]2C1", "activity (quench increase)": "7.13%"}
{"compound": "O=C(C[C@@H]1C=C[C@H](NC(=O)Nc2ccc3c(c2)OCO3)[C@H](CO)O1)NCc1ccccc1", "activity (quench increase)": "4.6%"}
{"compound": "COC(=O)COc1cccc2c(=O)n(CC(=O)NCc3ccccc3)ccc12", "activity (quench increase)": "11% (active)"}
{"compound": "COc1ccccc1-c1cc2nc(NCc3cccc(Cl)c3)ccn2n1", "activity (quench increase)": "0.85%"}
{"compound": "Cn1cc(C2OC(=O)c3ccccc32)c2ccccc21", "note": "(configuration not stated)", "activity (quench increase)": "1.54%"}
{"compound": "C[C@@H]1CN([C@@H](C)CO)S(=O)(=O)c2ccc(C#CCN(C)C)cc2O[C@@H]1CN(C)C(=O)CC1CC1", "activity (quench increase)": "0.474%"}
{"compound": "COc1cccc(-c2ccc3c(c2)O[C@@H](CN(C)Cc2ccncc2)[C@H](C)CN([C@H](C)CO)S3(=O)=O)c1", "activity (quench increase)": "3.64%"}
{"compound": "Cc1ccc(S(=O)(=O)N2C[C@H](O)COC[C@H]3O[C@H](CC(=O)N[C@H]4CCN(Cc5ccccc5)C4)CC[C@@H]32)cc1", "activity (quench increase)": "0.736%"}
{"compound": "CC(=O)Nc1ccc(Nc2c3ccccc3nc3ccccc23)cc1", "activity (quench increase)": "10.8% (active)"}
{"compound": "Oc1ccc(/C=N/Nc2nc(-c3ccccc3F)nc3ccccc23)c(O)c1", "activity (quench increase)": "12.3% (active)"}
{"compound": "C[C@H]1CCCCO[C@H](CN(C)Cc2ccccc2)[C@@H](C)CN([C@@H](C)CO)C(=O)c2cc(NC(=O)c3ccccc3)ccc2O1", "activity (quench increase)": "-0.952%"}
{"compound": "COc1ccc(-c2cn(CC[C@@H]3CC[C@@H](NS(=O)(=O)c4ccccc4C)[C@H](CO)O3)nn2)cc1", "activity (quench increase)": "2.94%"}
{"compound": "Cc1cccc(C(=O)NCC(=O)OCC(=O)N(C)CC(=O)Nc2ccccc2Cl)c1", "activity (quench increase)": "16.8% (active)"}
{"compound": "C[C@H]1CN([C@@H](C)CO)C(=O)c2cc(/C=C/c3ccccc3)cnc2O[C@@H]1CN(C)C(=O)c1ccc(F)cc1", "activity (quench increase)": "-2.58%"}
{"compound": "COc1ccc(C(C)(O)c2nc(-c3ccc(C)c(C)c3)cs2)cc1", "note": "(configuration not stated)", "activity (quench increase)": "0.543%"}
{"compound": "C/C=C/c1ccc2c(c1)O[C@H](CN(C)C(=O)Nc1ccccc1)[C@H](C)CN([C@@H](C)CO)S2(=O)=O", "activity (quench increase)": "-0.894%"}
{"compound": "Cc1cccc(C(=O)OCC(=O)NCC(C)C)c1O", "activity (quench increase)": "0.752%"}
{"compound": "Cc1noc(C)c1C(=O)NCC1COc2ccccc2O1", "note": "(configuration not stated)", "activity (quench increase)": "19.3% (active)"}
{"compound": "COc1ccc(-c2c(C)cc3oc(=O)cc(-c4ccccc4)c3c2C)cc1F", "activity (quench increase)": "3.75%"}
{"compound": "COc1ccc2c(C)c(CCC(=O)NC3CC3)c(=O)oc2c1C", "activity (quench increase)": "2.05%"}
{"compound": "Cc1cccc(NS(=O)(=O)c2ccc(-c3cnc(C4CC4)o3)cc2)c1", "activity (quench increase)": "10% (active)"}
{"compound": "CCOC(=O)C1CSCCS(=O)(=O)N1Cc1ccc(Cl)cc1", "note": "(configuration not stated)", "activity (quench increase)": "-1.25%"}
{"compound": "O=S(=O)(Cc1ccc(Cl)cc1Cl)c1ccc(Cl)cc1", "activity (quench increase)": "12.1% (active)"}
{"compound": "CC(C)(C)C(=O)OCc1nc(-c2ccc(O)c(O)c2)cs1", "activity (quench increase)": "8.8% (active)"}
{"compound": "CN(C)CCNC(=O)c1ccc(Cl)c2cc3ccccc3nc12", "activity (quench increase)": "12.3% (active)"}
{"compound": "Nc1c(Cl)cc(S(N)(=O)=O)cc1S(N)(=O)=O", "activity (quench increase)": "-0.405%"}
{"compound": "C[C@@H]1CN([C@@H](C)CO)C(=O)c2cc(NS(C)(=O)=O)ccc2O[C@@H]1CN(C)C(=O)Nc1ccc(F)cc1", "activity (quench increase)": "-3.43%"}
{"compound": "O=C(CN1CCOCC1)Nc1cccc([N+](=O)[O-])c1", "activity (quench increase)": "-2.49%"}
{"compound": "CC(C)(C)[S@@](=O)N1Cc2cc(C(=O)N3CCOCC3)nc(-c3cccc(-c4ccc(C#N)cc4)c3)c2[C@H]1CCO", "activity (quench increase)": "1.68%"}
{"compound": "Cc1cc2oc(=O)cc(-c3ccccc3)c2c(C)c1-c1ccc(OC(F)(F)F)cc1", "activity (quench increase)": "1.07%"}
{"compound": "O=C(c1ccccc1)N1CCN(c2cc(-c3ccccc3)nc3cc(-c4cccc(Cl)c4)nn23)CC1", "activity (quench increase)": "-2.01%"}
{"compound": "COc1ccc(NC(=O)Nc2ccc3c(c2)[C@H]2C[C@H](CC(=O)NC4CCCC4)O[C@H](CO)[C@H]2O3)cc1", "activity (quench increase)": "2.1%"}
{"compound": "C[C@@H]1CCCCO[C@@H](CN(C)S(=O)(=O)c2ccccc2)[C@H](C)CN([C@H](C)CO)C(=O)c2cc(NC(=O)Nc3ccc4c(c3)OCO4)ccc2O1", "activity (quench increase)": "0.334%"}
{"compound": "CCCNC(=O)Nc1ccc2c(c1)C(=O)N(C)C[C@H](OC)[C@H](C)CN(Cc1cccnc1)[C@@H](C)CO2", "activity (quench increase)": "-2.17%"}
{"compound": "C[C@H]1CN([C@@H](C)CO)C(=O)c2cccc(NC(=O)Nc3ccc(C(F)(F)F)cc3)c2O[C@H]1CN(C)C(=O)NC1CCCCC1", "activity (quench increase)": "8.85% (active)"}
{"compound": "C[C@H](CO)N1C[C@H](C)[C@H](CN(C)S(=O)(=O)c2ccc(Cl)cc2)Oc2c(NS(C)(=O)=O)cccc2C1=O", "activity (quench increase)": "1.05%"}
{"compound": "COCCCNc1ccn2nc(-c3ccc(CC(C)C)cc3)cc2n1", "activity (quench increase)": "2.65%"}
